Hit rate of the full screen: of about 370,000 compounds, about 4,800 (1.3%) were called active.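 Rule for the calls: active = inhibition above about 21% made by adding two undisclosed values (limit read from the data); inactive = the rest.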 This excerpt belongs to a sample that is enriched for actives.
What follows are compounds tested against Protein arginine N-methyltransferase 1 (Homo sapiens) (UniProt Q99873) (assay: PRMT1 methyltransferase inhibitors, primary screen, biochemical, fluorescence polarization (AID 652257)). Details: recombinant PRMT1, activity-based probe fluorescence polarization; at 2.79 µM; hits give high values.
Sequence of Protein arginine N-methyltransferase 1 (Homo sapiens) (Q99873 whole entry, looked up): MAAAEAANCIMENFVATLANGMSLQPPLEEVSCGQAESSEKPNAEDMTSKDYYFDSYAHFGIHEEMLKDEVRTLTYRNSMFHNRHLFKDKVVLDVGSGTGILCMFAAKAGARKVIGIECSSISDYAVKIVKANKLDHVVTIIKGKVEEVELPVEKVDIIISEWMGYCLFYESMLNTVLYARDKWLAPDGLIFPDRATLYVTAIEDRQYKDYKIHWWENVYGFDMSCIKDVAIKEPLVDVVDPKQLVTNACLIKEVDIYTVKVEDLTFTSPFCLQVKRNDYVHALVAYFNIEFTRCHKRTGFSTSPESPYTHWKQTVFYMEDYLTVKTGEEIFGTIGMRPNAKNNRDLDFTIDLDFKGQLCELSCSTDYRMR

Q: How did the inhibition turn out when `CCN(CC)C(=O)CC[C@@H]1CC[C@]2(CCCN(S(=O)(=O)C3CCCCC3)C2)O1` was run?
A: 8.38% (inactive)

Q: How did the inhibition turn out when `Cc1ccccc1NC(=O)C1CCN(c2ncccn2)CC1` was run?
A: 8.54% (inactive)

Q: For `CCCCCCN1CCS(=O)(=O)N(Cc2ccc(C(F)(F)F)cc2)C(C(=O)OC)C1` (stereo not given), which inhibition is on record?
A: 0.07% (inactive)

Q: How did the inhibition turn out when `COc1ccccc1C(=O)CSc1nnc(-c2ccccn2)n1-c1ccccc1` was run?
A: -1.16% (inactive)

Q: `Cc1cc(NC(=O)COC(=O)/C=C/c2ccc(C)o2)no1` was tested. Which inhibition did it give?
A: 5.65% (inactive)

Q: `Cc1n[nH]c(=O)c2c(NC(=O)COC(=O)c3ncc(Cl)c(Cl)c3Cl)oc(C)c12` was tested. Which inhibition did it give?
A: 7.67% (inactive)

Q: `COC(=O)c1cccnc1NC(=S)NC(C)C` was tested. Which inhibition did it give?
A: -1.9% (inactive)

Q: `COc1ccccc1-n1c(-c2cc(-c3ccco3)[nH]n2)n[nH]c1=S` was tested. Which inhibition did it give?
A: 35.1% (active)

Q: With `CCOC(=O)CSc1nnc(CNc2ccc(F)cc2)o1` as the compound, how does the inhibition read?
A: -0.98% (inactive)

Q: For `CCc1cccc(CC)c1N1C(=O)CC(Sc2ccccc2N)C1=O` (stereo not given), which inhibition is on record?
A: -1.17% (inactive)

Q: Which inhibition does the source give for `NS(=O)(=O)c1ccc(NC(=S)NC(=O)c2cccnc2)cc1` here?
A: 0.33% (inactive)

Q: How did the inhibition turn out when `Cc1ccc(NCc2n[nH]c(=S)n2-c2ccccc2)cc1Cl` was run?
A: 15.4% (inactive)

Q: Which inhibition does the source give for `O=C(/C=C/c1cccc(C(F)(F)F)c1)N1CCN(c2ccccn2)CC1` here?
A: 3.3% (inactive)

Q: Which inhibition does the source give for `C=CC1=CCN(S(=O)(=O)C(C)(C)C)[C@@H]1CCO` here?
A: -1.03% (inactive)

Q: With `Cc1ccn(C(CC(=O)c2ccc(Br)cc2)C(=O)O)n1` (stereo not given) as the compound, how does the inhibition read?
A: 23.6% (active)

Q: With `CC(=O)N(c1ccc2oc(=O)sc2c1)S(=O)(=O)c1ccc(C)cc1` as the compound, how does the inhibition read?
A: 86% (active)

Q: `CC(=O)Nc1ccc(OC[C@@H](O)CN2CCC(C(O)(c3ccccc3)c3ccccc3)CC2)cc1` was tested. Which inhibition did it give?
A: -3.02% (inactive)

Q: How did the inhibition turn out when `COC(=O)[C@]12C[C@H](CC(=O)N3CCOCC3)C(=O)N(Cc3ccc(Cl)cc3Cl)C1=C[C@H](COCc1ccccc1)O[C@@H]2C` was run?
A: 2.19% (inactive)

Q: With `C[C@H](C(=O)N(C)c1ccccc1)[C@@H](O)c1ccc(Cl)cc1` as the compound, how does the inhibition read?
A: -4.72% (inactive)

Q: `O=C1CC(N2CCN(c3ccc(F)cc3)CC2)C(=O)N1c1ccccc1` (stereo not given) was tested. Which inhibition did it give?
A: 21.5% (active)

Q: `CCOc1cc(/C=N/n2cnnc2)c(Br)cc1O` was tested. Which inhibition did it give?
A: 4.53% (inactive)

Q: Which inhibition does the source give for `O=C(CSc1nc2ccccc2s1)N=Nc1c(O)[nH]c2ccccc12` here?
A: 2.56% (inactive)

Q: With `NC(=O)C[C@@H]1NC(=O)CNC(=O)c2cc([N+](=O)[O-])cc(I)c2NCCC(C(N)=O)NC1=O` (stereo not given in full) as the compound, how does the inhibition read?
A: -3.5% (inactive)

Q: Which inhibition does the source give for `COc1ccc(C2Nc3ccccc3C(=O)N2Cc2cccs2)cc1COc1c(C)cccc1C` (stereo not given) here?
A: -1.12% (inactive)

Q: `COc1ccccc1NC(=O)c1cc(Cl)nnc1Cl` was tested. Which inhibition did it give?
A: 0.83% (inactive)

Q: For `O=S(=O)(NCC1OCCc2ccccc21)c1ccccc1` (stereo not given), which inhibition is on record?
A: 1.74% (inactive)

Q: For `COc1ccc(-n2c(COc3ccccc3)nnc2SCC(=O)Nc2ccc3c(c2)OCO3)cc1`, which inhibition is on record?
A: 0.3% (inactive)

Q: How did the inhibition turn out when `COc1ccc([C@H]2N[C@]3(CCCN(CC4CCCCC4)C3=O)[C@H]3C(=O)N(C)C(=O)[C@@H]23)cc1` was run?
A: 5.33% (inactive)

Q: `O=C(Nc1cc(S(=O)(=O)N2CCOCC2)ccc1OCC(F)(F)F)c1ccc(N2CCCC2=O)cc1` was tested. Which inhibition did it give?
A: -0.65% (inactive)

Q: How did the inhibition turn out when `O=C(CSc1nnc(-c2cccs2)n1Cc1ccco1)c1ccc2c(c1)OCO2` was run?
A: 1.9% (inactive)

Q: `Cn1c(C(=O)NCCCN2CCCCC2)cc2sccc21` was tested. Which inhibition did it give?
A: -0.77% (inactive)

Q: With `O=C(CSc1nncs1)NC1CCCc2ccccc21` (stereo not given) as the compound, how does the inhibition read?
A: 2.99% (inactive)

Q: How did the inhibition turn out when `O=C(Nc1nc2ccc(Cl)cc2s1)c1cc(-c2ccc(Cl)cc2)nc2ccccc12` was run?
A: 9% (inactive)

Q: With `C=C(C)C#CC(Cc1ccccc1)N(CC1CC1)/C(N)=N/C(=O)OCc1ccccc1` (stereo not given) as the compound, how does the inhibition read?
A: -3.31% (inactive)

Q: Which inhibition does the source give for `Cc1ccnc(-n2sc3ccccc3c2=O)n1` here?
A: 90.7% (active)

Q: For `C=CS(=O)c1sc(Cl)c(N2CCOCC2)c1[N+](=O)[O-]` (stereo not given), which inhibition is on record?
A: 73.1% (active)

Q: `CC(C)CNS(=O)(=O)CC1NCCc2ccccc21` (stereo not given) was tested. Which inhibition did it give?
A: 4.3% (inactive)

Q: `NNC(=O)c1oc2nc(-c3ccccc3)cc(-c3ccco3)c2c1N` was tested. Which inhibition did it give?
A: -3.39% (inactive)

Q: `CC1CCN(c2ccc(C(=O)O)cc2NS(=O)(=O)c2ccc(Br)s2)CC1` was tested. Which inhibition did it give?
A: -1.42% (inactive)

Q: How did the inhibition turn out when `Nn1c(SCC(=O)Nc2ccc(S(N)(=O)=O)cc2)nnc1-c1n[nH]c2c1CCC2` was run?
A: 0.39% (inactive)

Q: How did the inhibition turn out when `O=C(C1CCCN1S(=O)(=O)c1ccccc1)N1CCc2ccccc2C1` (stereo not given) was run?
A: -6.97% (inactive)

Q: With `O=C(Nc1ccc(Br)cc1)OCCN1C(=O)CCC12CCC(c1ccccc1)CC2` (stereo not given) as the compound, how does the inhibition read?
A: -1.94% (inactive)

Q: For `COc1cc(NC(=O)C2CCCN(S(=O)(=O)c3ccc(C(C)(C)C)cc3)C2)cc(OC)c1` (stereo not given), which inhibition is on record?
A: -5.91% (inactive)

Q: Which inhibition does the source give for `N#CC1(Nc2ccc3c4c(cccc24)CC3)CCCCC1` here?
A: 50.2% (active)

Q: How did the inhibition turn out when `CCc1nc2c(OCC(N)=O)cccn2c1N(C)C(=O)c1ccc(OC)cc1` was run?
A: -1.98% (inactive)

Q: `N#Cc1ccccc1S(=O)(=O)N1CCN(C(=O)c2cc(-c3ccccc3)nn2-c2ccccc2)CC1` was tested. Which inhibition did it give?
A: -1.25% (inactive)

Q: Which inhibition does the source give for `Cc1ccc2c(cnn2C(=O)CCC(=O)NC2CCCC2)c1` here?
A: 3.39% (inactive)

Q: Which inhibition does the source give for `O=C(OCC(=O)N1CCCCCC1)c1cccc(Cl)c1Cl` here?
A: -1.11% (inactive)

Q: For `CC(C)(C)c1cc(CN2CCN(CCC#N)CC2)cc(C(C)(C)C)c1O`, which inhibition is on record?
A: 9% (inactive)

Q: How did the inhibition turn out when `CCC(C)c1ccc(NC(=S)N2CCCC2)cc1` (stereo not given) was run?
A: 2.33% (inactive)

Q: How did the inhibition turn out when `CCCCN1CCN(C(=O)c2ccc3c(c2)NC(=O)C(C)(C)O3)CC1` was run?
A: -4.36% (inactive)

Q: Which inhibition does the source give for `COC(=O)c1c(-c2ccc(OC)cc2)c2c(c3c4ccccc4n(S(=O)(=O)c4ccc(C)cc4)c13)C(=O)N(C)C2` here?
A: 3.01% (inactive)

Q: `CN(C)S(=O)(=O)c1ccc(NC(=O)COC(=O)c2n[nH]c3ccccc23)cc1` was tested. Which inhibition did it give?
A: -3.56% (inactive)

Q: For `COc1ccc(CNS(=O)(=O)c2ccc(NC(=O)N3CCCCC3)cc2)cc1`, which inhibition is on record?
A: -0.17% (inactive)

Q: With `CCN(C(=O)Nc1cccc2ccccc12)c1ccccc1` as the compound, how does the inhibition read?
A: 9.59% (inactive)

Q: For `CC(C)(C)NC(=O)C(c1cccnc1)N(C(=O)c1cnco1)c1ccc(C(C)(C)C)cc1` (stereo not given), which inhibition is on record?
A: 1.45% (inactive)

Q: With `Cc1cccc(C)c1NC(=O)C(c1ccc(C(F)(F)F)cc1)n1c(=O)c(-c2ccco2)nc2ccccc21` (stereo not given) as the compound, how does the inhibition read?
A: 23.1% (active)

Q: For `CC1(C)SC2c3ccccc3C(=O)N2[C@@H]1C(=O)NCc1ccco1` (stereo not given in full), which inhibition is on record?
A: 2.92% (inactive)

Q: Which inhibition does the source give for `Oc1c(C(c2ccco2)N2CCC3(CC2)OCCO3)sc2ncnn12` (stereo not given) here?
A: 21.8% (active)

Q: How did the inhibition turn out when `CC(=O)N1CCc2cc(Br)cc(S(=O)(=O)CCC(=O)Nc3c(C)n(C)n(-c4ccccc4)c3=O)c21` was run?
A: 4.6% (inactive)

Q: `O=S1(=O)c2c(NCc3ccco3)cccc2Oc2ccccc2CN1Cc1cn(Cc2cccc(C(F)(F)F)c2)nn1` was tested. Which inhibition did it give?
A: 0.88% (inactive)

Q: With `COc1cccc(CSc2nnc(-c3cccnc3)n2Cc2ccccc2)c1` as the compound, how does the inhibition read?
A: 4.89% (inactive)

Q: Which inhibition does the source give for `Cc1ccc(OS(=O)(=O)c2ccc(-c3csc(C)n3)s2)c(C)c1` here?
A: 27.8% (active)

Q: Which inhibition does the source give for `Cc1nc(NC(=O)C(C)(C)C)sc1[N+](=O)[O-]` here?
A: -3.06% (inactive)

Q: `Cc1ccccc1CS(=O)(=O)Cc1ccc(C(=O)Nc2ccc(Cl)cc2)o1` was tested. Which inhibition did it give?
A: 5.39% (inactive)

Q: `O=C(NC1CCCCN(Cc2cccc(C(F)(F)F)c2)C1=O)c1ccccc1I` (stereo not given) was tested. Which inhibition did it give?
A: -1.71% (inactive)

Q: `CC(c1c[nH]c2ccccc12)c1c(-c2ccccc2)n(C)c2ccccc12` (stereo not given) was tested. Which inhibition did it give?
A: 8.87% (inactive)

Q: With `C[C@H](C(=O)N(C)c1ccccc1)[C@@H](O)c1ccc2ccccc2c1` as the compound, how does the inhibition read?
A: 6.67% (inactive)

Q: `CCC(=O)Nc1ccc2c(c1)C(=O)N(C)[C@H]1CC[C@H](CC(=O)NCCOC)O[C@@H]1CO2` was tested. Which inhibition did it give?
A: 5.57% (inactive)

Q: `O=S(=O)(Nc1n[nH]c(C(F)(F)F)n1)c1ccccc1` was tested. Which inhibition did it give?
A: -0.91% (inactive)

Q: `COc1ccc(N=Nc2c(-c3ccc(OC)cc3)[nH]oc2=O)cc1` was tested. Which inhibition did it give?
A: -0.55% (inactive)

Q: With `CC(C)(C)c1ccc(C(CC(=O)O)NS(=O)(=O)Cc2ccccc2)cc1` (stereo not given) as the compound, how does the inhibition read?
A: -1.05% (inactive)

Q: Which inhibition does the source give for `CCc1c(-c2ccccc2OC)ncn1CCc1ccccc1OC` here?
A: -6.39% (inactive)

Q: With `COC(=O)[C@@]12CCCCC3=C1N(CCC3)C(=O)[C@H]2CC(=O)NCc1cccc2ccccc12` as the compound, how does the inhibition read?
A: 0.96% (inactive)

Q: With `C=CCC(NCc1ccco1)c1ccc(OC)cc1` (stereo not given) as the compound, how does the inhibition read?
A: -0.85% (inactive)

Q: How did the inhibition turn out when `CCCCN1CC(CO)Oc2cccc(F)c2S1(=O)=O` (stereo not given) was run?
A: -3.97% (inactive)

Q: For `Cc1nnc(SCC2=C(C(=O)O)N3C(=O)C(NC(=O)Cn4nc(C)c(Cl)c4C)C3SC2)s1` (stereo not given), which inhibition is on record?
A: 34.1% (active)

Q: How did the inhibition turn out when `CN(C)S(=O)(=O)c1ccc(Cl)c(NC(=O)COC(=O)CC(NC(N)=O)c2ccc(Cl)cc2)c1` (stereo not given) was run?
A: -6.61% (inactive)

Q: How did the inhibition turn out when `Cc1ccc(S(=O)(=O)C2(S(=O)(=O)c3ccc(C)cc3)CCCC2)cc1` was run?
A: 1.95% (inactive)

Q: `Cc1ccc(NC2(C#N)C(=O)Nc3ccccc32)cc1` (stereo not given) was tested. Which inhibition did it give?
A: -2.14% (inactive)

Q: `O=C(NC(Cc1c[nH]c2ccccc12)C(=O)O)/C(=C/c1ccco1)NC(=O)c1ccccc1` (stereo not given) was tested. Which inhibition did it give?
A: 25.5% (active)

Q: Which inhibition does the source give for `Cc1cccc(N2CCN(C(=O)c3cc4c(=O)[nH]c5ccccc5c4n3C)CC2)c1C` here?
A: -1.76% (inactive)

Q: With `COc1ccc(Nc2nc(-c3cccnc3)nc3ccccc23)cn1` as the compound, how does the inhibition read?
A: 25.2% (active)

Q: With `Cc1ccc2nc(N3C(=O)C(O)=C(C(=O)c4ccco4)C3c3cccc(O)c3)sc2c1` (stereo not given) as the compound, how does the inhibition read?
A: 24% (active)

Q: `CC(C)c1ccc(NC2CCCN(C(=O)c3ccncc3)C2)cc1` (stereo not given) was tested. Which inhibition did it give?
A: 5.83% (inactive)

Q: `CC(=O)Nc1ccc(N2C(=O)CC(Sc3nccc(C)n3)C2=O)cc1` (stereo not given) was tested. Which inhibition did it give?
A: 15.5% (inactive)

Q: How did the inhibition turn out when `O=C(O)c1ccccc1CSc1nc2ccccc2s1` was run?
A: 40.8% (active)

Q: `O=C1Nc2ccccc2C1=NN=Cc1ccco1` was tested. Which inhibition did it give?
A: -4.47% (inactive)

Q: `S=c1[nH]nc(-c2ccco2)n1/N=C/c1ccc(Br)s1` was tested. Which inhibition did it give?
A: 34.3% (active)

Q: For `COC(=O)[C@]12C[C@H](CC(=O)NCc3ccccc3)C(=O)N(CCC3=CCCCC3)C1=C[C@H](C(C)C)O[C@@H]2C1CC1`, which inhibition is on record?
A: -0.96% (inactive)
